High-throughput results deposited in PubChem by National Center for Advancing Translational Sciences (NCATS).
This excerpt belongs to a sample that is enriched for hits.
Methyltransferases: Primary Screen for Target Class Profiling of Small Molecule Inhibitors of Methyltransferases; purified enzyme, MTase-Glo SAH luminescence; active compounds read low; calls only at 40 µM; 3.9% of 25,000 active; call rule not given here
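Each enzyme was reacted with SAM and its substrate, with compounds tested once at 40 uM; SAH formed was read by MTase-Glo luminescence.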
Numbers without * were called inactive; i = inactive; + = active, no number; ! = not active in a repeat. % is scaled to controls: 0 for no effect and ±100 for the full control effect.

SMILES	Methyltransferases
NC(=O)c1cnc(-c2ccc(C3(N)CCC3)cc2)c(-c2ccccc2)c1	+
Cc1[nH]c(/C=C2\C(=O)Nc3cc(-c4ccccc4)ccc32)c(C)c1CCC(=O)O	i
CN1C(=O)c2cc(C(=O)NCCCN3CCCC3=O)nn2CC1(C)C(=O)NC1CCCCCC1 (stereo not drawn)	i
CC1(C(=O)NC2CCCCC2)Cn2c(cc3sccc32)C(=O)N1Cc1ccccc1 (stereo not drawn)	i
COc1cccc(OC)c1-c1nc(C(=O)N[C@@H](CC(C)C)C(=O)O)cn1-c1ccnc2cc(Cl)ccc12	i
CCCN1C(=O)c2c(C(=O)NCCc3ccc(OC)c(OC)c3)ncn2CC1(C)C(=O)NC1CCCC1 (stereo not drawn)	i
CC(=O)O[C@@H]1[C@@H](OC(C)=O)[C@H](C)O[C@@H](O[C@H]2[C@@H]3C=CO[C@@H](O[C@@H]4O[C@H](CO)[C@@H](O)[C@H](O)[C@H]4O)[C@@H]3[C@@]3(CO)O[C@@H]23)[C@@H]1OC(=O)/C=C/c1ccccc1	i
COc1ccc(C(=O)Nc2ccc3c(c2)C(=O)N(C)C2=NCCN23)cc1OC	i
Cc1ccc(C)c(C(=O)Cn2nc3n(CC(C)C)c(=O)c4ccc(C(=O)NCC(C)C)cc4n3c2=O)c1	i
N=C(N)c1ccc(OCCCCCOc2ccc(C(=N)N)cc2)cc1 (tested in a mixture with another compound)	+
CN(C)CC1CCn2c(c(C3=C(c4cn(C)c5ccccc45)C(=O)NC3=O)c3ccccc32)C1 (stereo not drawn)	+!
CCOc1ccc(CNC(=O)CNC(=O)C2(C)Cn3c(cc4ccccc43)C(=O)N2C)cc1 (stereo not drawn)	i
CN(C(=O)Cn1nc2n(C)c(=O)c3ccc(C(=O)NC4CCCC4)cc3n2c1=O)c1ccccc1	i
COc1ncc2cc(C(=O)Nc3cc(C(=O)NCc4cccc(Cl)c4)ccc3Cl)c(=O)[nH]c2n1	i
NC1(C(=O)O)CCCCC1	i
COc1cc(C2Oc3c(O)cc(CCCO)cc3C2CO)ccc1O[C@H]1O[C@H](C)[C@@H](O)[C@H](O)[C@@H]1O (stereo partly drawn)	i
O=c1cc(O)cc(/C=C/c2ccc(O)c(O)c2)o1	+
CC(=O)OC(C)C(C)(O)C(=O)O[C@@H]1CC[C@]2(C)CC(=O)C(=C(C)C)C[C@H]2[C@]1(C)OC(C)=O (stereo partly drawn)	i
Nc1nc(C2CC(NC(=O)c3[nH]nc(N)c3-c3ccccc3)C2)cc(=O)[nH]1 (stereo not drawn)	i
CCc1c(CC(N)=O)c2cc(OCCCP(=O)(O)O)ccc2n1Cc1ccccc1	i
CCCNC(=O)N1CCOC[C@H](Oc2ccc(C(F)(F)F)cn2)C1	i
COc1cccc(-c2nc3cnccn3c2NCCC(=O)N2CCN(C(C)C)CC2)c1	i
CCCn1c(=O)c2ccc(C(=O)NC(C)C)cc2n2c(=O)n(CC(N)=O)nc12	i
COc1ccc(-c2cc3n(n2)CC(C)(C(=O)NCc2ccccc2)N(c2cc(C)cc(C)c2)C3=O)cc1 (stereo not drawn)	i
CC(C)NC(=O)NC1CC2(CCN(C(=O)Cc3ccc(O)cc3)CC2)c2ccccc21 (stereo not drawn)	i
SMILES	Methyltransferases
CCCCN1C(=O)c2cc(C(=O)Nc3cc(OC)ccc3OC)nn2CC1(C)C(=O)NC1CCCC1 (stereo not drawn)	i
Cn1nc2n(c1=O)CCN(Cc1ccc(Br)s1)CC2	i
O=C(/C=C/c1ccccc1)OCC1=CC[C@@H]2C(C(=O)O)=CO[C@@H](O[C@@H]3O[C@H](CO)[C@@H](O)[C@H](O)[C@H]3O)[C@H]12	i
CCn1cc(CN(C)C(=O)CN2C(=O)C(Oc3ccc(F)cc3)C23CCCCC3)c(C)n1 (stereo not drawn)	i
Cc1cccc(Cn2nc3n(CCC(C)C)c(=O)c4ccccc4n3c2=O)c1	i
O=C(Cc1ccccc1)OC[C@H]1O[C@H](O[C@H]2O[C@H](CO)[C@@H](O)[C@H](O)[C@H]2O)[C@H](O)[C@@H](O)[C@@H]1O	i
CC12CCC3c4ccc(O)cc4CCC3C1CCC2OC1OC(C(=O)O)C(O)C(O)C1O (stereo not drawn)	i
CN[C@H](CC(C)C)C(=O)N[C@H]1C(=O)N[C@@H](CC(N)=O)C(=O)N[C@H]2C(=O)N[C@H]3C(=O)N[C@H](C(=O)N[C@H](C(=O)O)c4cc(O)cc(O)c4-c4cc3ccc4O)[C@H](O[C@H]3C[C@](C)(N)[C@@H](O)[C@H](C)O3)c3ccc(c(Cl)c3)Oc3cc2cc(c3O[C@@H]2O[C@H](CO)[C@@H](O)[C@H](O)[C@H]2O[C@H]2C[C@](C)(NCc3ccc(-c4ccc(Cl)cc4)cc3)[C@@H](O)[C@H](C)O2)Oc2ccc(cc2Cl)[C@H]1O	i
Cc1cnc(Nc2cccc(CN3CCOCC3)c2)nc1Nc1cccc(S(=O)(=O)NC(C)(C)C)c1	i
CCN(CC)CCOc1ccc(Nc2ncc3cc(-c4c(Cl)cccc4Cl)c(=O)n(C)c3n2)cc1	+
CC1OC(OC2C(OC(=O)[C@]34CCC(C)(C)C[C@H]3C3=CCC5[C@@]6(C)CC[C@H](OC7OC(C(=O)O)C(O)C(O)C7O)C(C)(C)C6CC[C@@]5(C)[C@]3(C)CC4O)OC(CO)C2O)C(O)C(O)C1OC1OCC(O)C(O)C1O (stereo partly drawn)	+
O=C(Nc1ccccc1C(F)(F)F)N1Cc2c(sc3c2CCCC3)-n2cccc2C1c1ccccc1 (stereo not drawn)	i
C[C@@H]1O[C@@H](OC[C@H]2O[C@@H](OCCc3ccccc3)[C@H](O)[C@@H](O)[C@@H]2O)[C@H](O)[C@H](O)[C@H]1O	i
CCCN1C(=O)c2c(C(=O)NCc3ccc(N(C)C)cc3)ncn2CC1(C)C(=O)NCc1ccc(C)cc1 (stereo not drawn)	i
COc1cc2c(cc1OC)-c1cc(=Nc3c(C)cc(C)cc3C)n(C)c(=O)n1CC2	i
O=C1Nc2ccccc2CC12CCCN(C1COC1)C2 (stereo not drawn)	i
Cc1cc(-c2nncc3c(C(C)(C)C)c(OCc4ncnn4C)nn23)no1	i
CC(=O)N1CCN(CC[C@H]2CN(C(=O)c3ccc(N(C)C)cc3)CC[C@H]2CC(=O)O)CC1	i
Cn1c(=O)c2ccc(C(=O)NC3CCCCC3)cc2n2c(SCC(N)=O)nnc12	i
CCOC(=O)c1ccc(Nc2ncnc3ccc(Br)cc23)cc1	i
CC1(COCC2CC2)COc2ccc(C(=O)Nc3cccc([S+](C)(=O)[O-])c3)cc2N1 (stereo not drawn)	i
COc1cc(N2CCC(N3CCN(C)CC3)CC2)ccc1Nc1ncnc(Nc2ccccc2S(=O)(=O)C(C)C)n1	i
CN1CCN(CCOc2cc(OC3CCOCC3)c3c(Nc4c(Cl)ccc5c4OCO5)ncnc3c2)CC1	+
c1ccc(-c2oc3ncnc(NC[C@@H]4CCCO4)c3c2-c2ccccc2)cc1	+
CCC(=O)N1CCN(C(=O)c2ccccc2)CC1	i
SMILES	Methyltransferases
O=C(CCCc1nnc2n3nc(-c4ccccc4)nc3c3ccccc3n12)NCCc1ccccc1	i
Oc1cc2c(cc1O)C(c1ccccc1)CNCC2 (stereo not drawn)	+
c1cc(NCCc2c[nH]c3ccccc23)cc(Nc2ccncc2)c1	+
CCCCNc1ncc(C(=O)NCc2ccc(-n3ccnc3)cc2)c(NC2CCC(O)CC2)n1 (stereo not drawn)	+
CCC(C)C(=O)OC1CC(O)C23C4OCC5(C(O)CC2C1(C)C(O)O4)C3C(=O)C(O)C1(C)C(O)(c2ccoc2)CC2OC251 (stereo not drawn)	+
COc1cc([C@@H]2Oc3c(OC)cc(CCCO)cc3[C@@H]2CO[C@@H]2O[C@H](CO)[C@@H](O)[C@H](O)[C@H]2O)ccc1O	i
C=CCn1c(=O)c2ccc(C(=O)NCC(C)C)cc2n2c(=O)n(CC(=O)Nc3ccc(F)cc3)nc12	i
O=C1CN(Cc2ccc(-c3ccccc3)cc2)CCN1c1ccc(Cl)nn1	i
N#Cc1cnc2cnc(NCc3cccnc3)cc2c1Nc1ccc(F)c(Cl)c1	+
COc1cc(-c2ccc(O)cc2)c(OC)c(O)c1C1=CC(=O)OC1CC(=O)O (stereo not drawn)	i
COC(=O)c1ncn2c1C(=O)N(Cc1ccc(F)cc1)C(C)(C(=O)NC1CCCCCC1)C2 (stereo not drawn)	i
CCCN1CCN(CCCNC(=O)c2cc3n(n2)CC(C)(C(=O)NCc2ccc(F)cc2)N(C)C3=O)CC1 (stereo not drawn)	i
